{"source": "PubChem BioAssay AID652104", "about": "(National Center for Advancing Translational Sciences (NCATS), 2013)", "note": "In all, about 410,000 compounds went through this assay and about 7,200 (1.8%) were called active. Where a call stands in place of a potency, no number is given. Another 7% or so got no clear call; they are omitted. The call rests on the fitted dose curve; in most records, active means well fitted activation curve with a large enough effect; inconclusive means small, poorly fitted or top-dose-only effect, or another doubt; inactive means no such curve, though single readings can be large or run the other way. For the sample, actives were picked, then their nearest neighbours and some compounds at random.", "data": [{"assay": "qHTS of TDP-43 Inhibitors; further: nearly all actives have a fitted effect of over 50% in size; further: potency means the concentration at half of the fitted maximal effect", "conditions": "TDP-43 expressing yeast growth rescue, BacTiter-Glo, 24 h; series mostly up to 46.1 µM", "in_short": "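Galactose-induced TDP-43 yeast, OD600=0.02, compound pinned; 24 hr, 30 deg C; BacTiter-Glo luminescence for growth. Inhibitors of TDP-43 toxicity read as activators.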", "values": [{"compound": "COc1ccc(C2=CC(c3ccccc3Cl)n3nc(-c4ccc(Cl)cc4)nc3N2)cc1", "note": "(centres undefined)", "Potency": "inactive"}, {"compound": "CCCC12CN3CC(CCC)(CN(C1)C3c1c[nH]c3ccc(OC)cc13)C2=O", "note": "(centres undefined)", "Potency": "inactive"}, {"compound": "Cc1ccc(C(=O)COC(=O)C(Cc2c[nH]c3ccccc23)NC(=O)c2ccc(Br)cc2)cc1", "note": "(centres undefined)", "Potency": "inactive"}, {"compound": "CCOC(=O)Cn1c(=O)n(C2CCCCC2)c2nc(-c3cccc(OC)c3)nc(C(N)=O)c21", "Potency": "inactive"}, {"compound": "O=S(=O)(NC1CC2CCC1C2)c1ccc(Cl)cc1", "note": "(centres undefined)", "Potency": "7.08 µM (active)"}, {"compound": "COc1ccc(C(=O)NC2CCCc3c2cnn3-c2cccc(C)c2C)c(OC)n1", "note": "(centres undefined)", "Potency": "15.8 µM (active)"}, {"compound": "CCOc1cccc2c1N[C@@H](c1ccc(C(=O)O)cc1)[C@H]1CC=C[C@@H]21", "Potency": "inactive"}, {"compound": "COC(=O)c1ccccc1NC(=O)c1cnn(-c2ccc(F)cc2)c1-n1cccc1", "Potency": "inactive"}, {"compound": "COc1ccc2c(c1)c1ncn(Cc3ccccn3)c(=O)c1n2C", "Potency": "inactive"}, {"compound": "CCn1cc2nc(SCc3ccccc3Cl)n(CCc3ccccc3)c(=O)c2n1", "Potency": "inactive"}, {"compound": "CCCCC/C=C/C1=CC(=O)C[C@H](c2ccc(Cl)cc2)C1", "Potency": "inactive"}, {"compound": "O=C(Nc1ccc(S(=O)(=O)N2CCC(c3nc4ccccc4s3)CC2)cc1)c1ccccc1F", "Potency": "inactive"}, {"compound": "Cc1cc(O)cc(O)c1C(=O)Cc1cnn(-c2ccccc2)c1", "Potency": "8.91 µM (active)"}, {"compound": "Cc1ccc(CCNC(=O)c2ccc3c(c2)nc2n3CCC(C)C2)cc1", "note": "(centres undefined)", "Potency": "inactive"}, {"compound": "CCOc1ccc(NC(=O)c2ccc(CSc3nnnn3C)cc2)cc1", "Potency": "inactive"}, {"compound": "COc1ccc(-c2csc(-c3cccs3)n2)cc1OC", "Potency": "11.2 µM (active)"}, {"compound": "O=C(CSc1nccn1C1CCCC1)Nc1cc(C(F)(F)F)ccc1Cl", "Potency": "inactive"}, {"compound": "COC(=O)c1ccc(Sc2ccc(F)cc2)c(N)c1", "Potency": "inactive"}, {"compound": "COc1cc(NC(=O)Cn2nc(-c3ccc(C)c(C)c3)ccc2=O)cc(OC)c1", "Potency": "inactive"}, {"compound": "O=C(CSc1nc2nccnc2c(=O)n1CCc1c[nH]c2ccccc12)Nc1ccccc1F", "Potency": "inactive"}, {"compound": "O=C1CC(c2ccc(F)cc2F)c2cc3c(cc2N1)OCO3", "note": "(centres undefined)", "Potency": "inactive"}, {"compound": "COc1ccccc1-c1n[nH]nc1C1=CC(=O)CC(C)(C)C1", "Potency": "inactive"}, {"compound": "COc1ccc(OC)c(-c2csc(-c3c(N)c(C(=O)c4ccccc4)n4ccccc34)n2)c1", "Potency": "inactive"}, {"compound": "CC1CCC(N2CC(=O)N(CCC3=CCCCC3)C(c3ccc(F)cc3)C2=O)CC1", "note": "(centres undefined)", "Potency": "inactive"}, {"compound": "O=c1cnnc(Nc2ccccc2)[nH]1", "Potency": "inactive"}, {"compound": "CCC(=O)Nc1ccc(C)cc1-c1nc2ccccc2n(Cc2ccccc2)c1=O", "Potency": "inactive"}, {"compound": "Cc1cc(C)cc(NC(c2nnc(-c3cccc(F)c3)o2)c2ccc(F)cc2Cl)c1", "note": "(centres undefined)", "Potency": "inactive"}, {"compound": "Cc1ccc(S(=O)(=O)NCc2cn3ccsc3n2)c(C)c1", "Potency": "inactive"}, {"compound": "COc1ccc(-c2noc(-c3ccc(N4CCN(c5ccccc5)CC4)c([N+](=O)[O-])c3)n2)cc1OC", "Potency": "inactive"}, {"compound": "Cc1[nH]c2ccccc2c1C(c1ccccc1)c1cccs1", "note": "(centres undefined)", "Potency": "25.1 µM (active)"}, {"compound": "O=C1OC(C(=O)Nc2cccc(Br)c2)Cc2ccccc21", "note": "(centres undefined)", "Potency": "inactive"}, {"compound": "CC1Cc2cc(S(=O)(=O)CCC(=O)NCc3ccc(Cl)cc3)ccc2N1C(=O)C1CC1", "note": "(centres undefined)", "Potency": "inactive"}, {"compound": "CC1CN(C(=O)c2cc(COc3c(F)cccc3F)on2)CCN1C", "note": "(centres undefined)", "Potency": "inactive"}, {"compound": "CCSc1nnc2c(n1)OC(c1ccc(OCC(=O)O)cc1)Nc1ccccc1-2", "note": "(centres undefined)", "growth rescue (activation)": "-36.7% [at 9.22 µM] (inactive)"}, {"compound": "COc1ccc(N2CCN(C3=NS(=O)(=O)C(c4cccc(Br)c4)=C3C)CC2)cc1", "Potency": "inactive"}, {"compound": "CCOC(=O)c1cc2occc2n1CC(=O)NC1CCC(C)CC1", "note": "(centres undefined)", "Potency": "inactive"}, {"compound": "CC(C)(C)NC(=O)NC(=O)COC(=O)Cc1ccc(Cl)cc1Cl", "Potency": "35.5 µM (active)"}, {"compound": "CCOc1ccc(NC(=O)CSc2c3c(nc4ccccc24)CCCC3)cc1", "Potency": "inactive"}, {"compound": "COc1ccc(N2CCN(C(=O)CCSCc3ccccc3F)CC2)cc1", "Potency": "inactive"}, {"compound": "Cc1ccc(-c2noc(-c3nnn(-c4cccc(C(F)(F)F)c4)c3N)n2)cc1", "Potency": "inactive"}, {"compound": "CC(C)Oc1cc(F)ccc1-c1cc(C(=O)Nc2cccc(Cl)c2)[nH]n1", "Potency": "inactive"}, {"compound": "CCN(C(=O)Cn1c(=O)nc(-c2ccccc2)c2cc(Cl)ccc21)c1cccc(C)c1", "Potency": "inactive"}, {"compound": "Cc1ccccc1C(=O)Nc1nnc(S(=O)(=O)N(C)c2ccc(Cl)cc2)s1", "Potency": "inactive"}, {"compound": "COc1ccc(CNC(=O)COCc2cc(-c3cccs3)on2)cc1OC", "Potency": "inactive"}, {"compound": "C=CCOc1ccc(/C=C2/C(=O)ON=C2C)cc1OCC", "Potency": "12.6 µM (active)"}, {"compound": "COc1ccccc1CNc1nc2ccc(Cl)cc2n2cnnc12", "Potency": "inactive"}, {"compound": "CC(C)Sc1oc(-c2cccs2)nc1S(=O)(=O)c1ccc(Cl)cc1", "Potency": "inactive"}, {"compound": "CC(=O)Nc1ccc(NC(=O)C2CCCN2S(=O)(=O)c2cccc(C(F)(F)F)c2)cc1", "note": "(centres undefined)", "Potency": "inactive"}, {"compound": "CC(C)C1CC2=C(C(=O)OC(C)(C)O2)C(c2ccc(F)cc2)O1", "note": "(centres undefined)", "Potency": "inactive"}, {"compound": "CC(=O)c1cccc(NC(=O)c2nc(-c3ccccc3)n(-c3cccc(C)c3)n2)c1", "Potency": "22.4 µM (active)"}, {"compound": "COc1ccc(S(=O)(=O)c2c(Nc3ccc(C)cc3)sc(C(=O)c3ccc(C)cc3)c2N)cc1", "Potency": "inactive"}, {"compound": "CCOC(=O)c1c(C)[nH]c(CCC(=O)NCCCN2CCN(c3cccc(Cl)c3)CC2)c1C", "Potency": "inactive"}, {"compound": "O=C(Nc1cc(-c2nc3ncccc3o2)ccc1Cl)c1ccco1", "Potency": "inactive"}, {"compound": "COc1ccc(CCN2C(=O)c3oc4cc(C)cc(C)c4c(=O)c3C2c2ccccc2F)cc1OC", "note": "(centres undefined)", "Potency": "inactive"}, {"compound": "COc1ccccc1OCCCn1c(-c2ccc(Cl)cc2)nc2ccccc2c1=O", "Potency": "inactive"}, {"compound": "Cc1c(Cl)cccc1NC(=O)C1CCCN(C(=O)c2cnn(-c3ccccc3)c2-n2cccc2)C1", "note": "(centres undefined)", "Potency": "inactive"}, {"compound": "Cc1cc(Cl)ccc1NC(=O)Cc1ccc(NC(=O)N2CCCCc3ccccc32)cc1", "Potency": "inactive"}, {"compound": "CCOC(=O)c1c(NC(=O)Cc2coc3ccc(CC)cc23)sc2c1CCC2", "Potency": "inactive"}, {"compound": "Cc1cccc(-n2c(C)cc(/C=N/NC(N)=S)c2C)c1", "Potency": "35.5 µM (active)"}, {"compound": "COC(=O)c1cnc(N2CCN(c3ccccc3OC)CC2)c2ccccc12", "Potency": "inactive"}, {"compound": "CCOC(=O)c1ccc(NC(=O)CCS(=O)(=O)c2ccc3c(c2)oc(=O)n3C)cc1", "Potency": "inactive"}, {"compound": "CCC(=O)N1CCc2cc(CNS(=O)(=O)c3ccc(Br)s3)ccc21", "Potency": "11.2 µM (active)"}, {"compound": "COc1ccc2c(c1)CCc1c(C(=O)N3CCCC3)noc1-2", "Potency": "inactive"}, {"compound": "COc1ccc(-c2cc(C(F)(F)F)nc(S(C)(=O)=O)n2)cc1OC", "Potency": "10 µM (active)"}, {"compound": "CCCn1c(=O)c(-c2ccccc2)c(O)c2ccccc21", "Potency": "22.4 µM (active)"}, {"compound": "CSc1ccc(CCNC(=O)C2CCN(c3nnc(-n4cccc4)s3)CC2)cc1", "Potency": "inactive"}, {"compound": "COC(=O)c1ccc(CSc2nncn2N)cc1", "Potency": "inactive"}, {"compound": "Cc1cccc2nc(-c3ccc(Cl)s3)c(Nc3ccc4c(c3)OCCO4)n12", "Potency": "inactive"}, {"compound": "COc1cc(C(O)c2nc(-c3cnn(C)c3)cs2)ccc1F", "note": "(centres undefined)", "Potency": "inactive"}, {"compound": "CC(=O)Nc1ccc(NC(=O)CCCc2nc(-c3ccc(C(C)(C)C)cc3)no2)cc1", "Potency": "inactive"}, {"compound": "CC(C)(C)NC(=O)NC(=O)COC(=O)CCC1CCCCC1", "Potency": "inactive"}, {"compound": "O=C(COC(=O)/C=C/c1ccc2c(c1)OCO2)NC1CCS(=O)(=O)C1", "note": "(centres undefined)", "Potency": "inactive"}, {"compound": "O=C(Nc1ccc(OC(F)(F)F)cc1)C1CCCN(S(=O)(=O)c2ccc(Br)s2)C1", "note": "(centres undefined)", "Potency": "inactive"}, {"compound": "C/C(=N\\NC(=O)Cc1ccccc1[N+](=O)[O-])c1cccnc1", "Potency": "inactive"}, {"compound": "COC(=O)[C@]1(S(=O)(=O)c2ccccc2)C[C@@H]2ON=C(c3ccc(OC)cc3)[C@@H]2C1", "Potency": "17.8 µM (active)"}, {"compound": "O=C(Nc1ccc2c(c1)OCCO2)C1CCCC1", "Potency": "inactive"}, {"compound": "O=C(CSc1n[nH]c(-c2ccccc2)n1)N1CCCCC1", "Potency": "inactive"}, {"compound": "Oc1ccc(-c2cccc(-c3ccc(O)cc3)c2)cc1", "Potency": "6.31 µM (active)"}, {"compound": "COc1ccc2c(CC(=O)NNC(=O)c3ccccc3F)coc2c1", "Potency": "inactive"}, {"compound": "COc1ccc(C2NC(=O)N(C)C3=C2C(=O)N(c2ccc(C(=O)O)cc2)C3)cc1", "note": "(centres undefined)", "Potency": "inactive"}, {"compound": "Cc1cccc(OCCCC(=O)Nc2sc3c(c2C(N)=O)CCC(C)C3)c1", "note": "(centres undefined)", "Potency": "inactive"}, {"compound": "CCOc1ccc(-c2cc(C)n3nc(C(=O)Nc4ccc(C)c(C)c4)cc3n2)cc1", "Potency": "inactive"}, {"compound": "COc1ccc2c(c1)C(c1cccs1)=NNC(c1cccnc1)=N2", "growth rescue (activation)": "-15% [at 9.22 µM] (inactive)"}, {"compound": "COc1cccc2c1cc1c(=O)n(CC(=O)N3CCN(c4cccc(Cl)c4)CC3)nc(C)n12", "Potency": "inactive"}, {"compound": "COc1cc2[nH]c(=O)n(Cc3ccc(C(=O)NCc4ccc(C)cc4)cc3)c(=O)c2cc1OC", "Potency": "inactive"}, {"compound": "Cc1ccc(C(=O)Nc2cc3c(cc2N2CCCC2)n(C)c(=O)c(=O)n3C)cc1", "Potency": "inactive"}, {"compound": "CC(C)c1cccc(-c2csc(C(O)c3ccccc3)n2)c1", "note": "(centres undefined)", "Potency": "17.8 µM (active)"}, {"compound": "Cc1ccc(C=O)c([B-](F)(F)F)c1", "Potency": "11.2 µM (active)"}, {"compound": "COc1ccc(C=C2CCC3C(CCCC34OCCO4)C2=O)cc1", "note": "(centres undefined)", "Potency": "inactive"}, {"compound": "O=C(Nc1cccc2ccccc12)NC1CC1", "Potency": "inactive"}, {"compound": "CCC1CCCCN1C(=O)Cn1c(=O)n(CCCCCC(=O)NCc2ccccc2)c(=O)c2sccc21", "note": "(centres undefined)", "Potency": "inactive"}, {"compound": "CC(C)OC(=O)c1ccc(COc2ccc3ccc(=O)oc3c2)o1", "Potency": "11.2 µM (active)"}, {"compound": "CC(=O)Oc1ccc(-c2nc3c(C)cccc3c(=O)o2)cc1", "Potency": "12.6 µM (active)"}, {"compound": "O=C(Nc1ccc(-c2nc3cc(NC(=O)c4ccccc4Cl)ccc3o2)cc1)c1ccccc1Cl", "Potency": "inactive"}, {"compound": "CC1Cc2ccccc2N1C(=O)CSc1nc2ccccc2o1", "note": "(centres undefined)", "Potency": "12.6 µM (active)"}, {"compound": "CNC(=O)c1ccsc1NC(=O)c1ccc(S(=O)(=O)N2CCc3ccccc32)cc1", "Potency": "inactive"}, {"compound": "CC(C)NC(=O)c1nn(-c2ccccc2F)nc1CO", "Potency": "inactive"}, {"compound": "COc1ccc(C2CC(=O)n3c(nc4ccccc43)S2)cc1OC", "note": "(centres undefined)", "Potency": "inactive"}, {"compound": "Cc1ccc(F)cc1NC(=O)CCSc1nc(-c2ccco2)cc(C(F)(F)F)n1", "Potency": "inactive"}]}]}
